# Data as given in PubChem BioAssay (NCATS).
# Inconclusive results are not listed. A call without a number means that no potency is given here. The source made the active and inactive calls. Calls follow the shape of the dose curve; as a rule, active = well fitted curve in the direction sought with a large enough effect; inconclusive = small, poorly fitted or top-dose-only effect, or another doubt; inactive = no such curve, though single readings can be large; an effect the other way counts as inactive or inconclusive.
# Columns and labels:
# [1] = OV-KATE Cancer Cell Toxicity qHTS against the NCATS CANVASS Library (AID 1347345); settings: OV-KATE cells viability, CellTiter-Glo luminescence, 72 h; series mostly up to 38.3 µM
# How it was run: (§1)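 1000 cells/well seeded and rested 4 h at 37 °C before pin transfer of compounds in an 11-pnt series. Exposure 72 h at 37 °C/5% CO2; viability by CellTiter-Glo luminescence after 15 min at room temperature.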
# [2] = HPAF-II Cancer Cell Toxicity qHTS against the NCATS CANVASS Library (AID 1347346); settings: HPAF-II viability, CellTiter-Glo ATP luminescence, 72 h; series mostly up to 38.3 µM; also: nearly all actives have a fitted effect of over 55% in size
# How it was run: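 1000 HPAF-II cells/well; 4 h pre-incubation; 11-pnt compound titration; 72 h, 37 degrees C/5% CO2; CellTiter-Glo, 15 min RT; luminescence read.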
# [3] = UWB1.289 Cancer Cell Toxicity qHTS against the NCATS CANVASS Library (AID 1347347); settings: UWB1.289 viability, CellTiter-Glo luminescence, 72 h; series mostly up to 38.3 µM; also: nearly all actives have a fitted effect of over 60% in size
# How it was run: as §1
# [4] = OV-SAHO Cancer Cell Toxicity qHTS against the NCATS CANVASS Library (AID 1347348); settings: OV-SAHO viability, CellTiter-Glo luminescence, 72 h; series mostly up to 38.3 µM; also: nearly all actives have a fitted effect of over 55% in size
# How it was run: as §1
# [5] = SW1088 Cancer Cell Toxicity qHTS against the NCATS CANVASS Library (AID 1347350); settings: SW1088 viability, CellTiter-Glo luminescence, 72 h; at 38.3 µM (top of the series); also: nearly all actives have a fitted effect of over 75% in size
# How it was run: as §1
# [6] = U-118MG Cancer Cell Toxicity qHTS against the NCATS CANVASS Library (AID 1347351); settings: U-118MG viability, CellTiter-Glo luminescence, 72 h; series mostly up to 38.3 µM
# How it was run: as §1
# [7] = COV-362 Cancer Cell Toxicity qHTS against the NCATS CANVASS Library (AID 1347352); settings: COV-362 viability, CellTiter-Glo luminescence, 72 h; series mostly up to 38.3 µM
# How it was run: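 1000 cells/well, 4 h pre-incubation 37 °C/5% CO2; 11-pnt titration; 72 h; CellTiter-Glo 15 min RT, luminescence.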
# [8] = HepG2 cells viability qHTS for Zika virus inhibitors (AID 1347168); settings: Zika counter-screen; series mostly up to 45.9 µM
# How it was run: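 Luminescent ATP readout (CellTiter Glo) after 30 min at 37 degrees C gives viability; cells in DMEM + 4% FBS were treated 24 to 48 hours with compound, following overnight attachment.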
# [9] = Tertiary RLuc qRT-PCR qHTS assay for Zika virus inhibitors (AID 1347169); settings: infected Vero cells, reporter luminescence, 48-72 h; series mostly up to 45.9 µM; also: nearly all actives have a fitted effect of over 55% in size; also: potency is read from the fitted curve at half-maximal effect
# How it was run: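 Vero cells (1,000 per well) plated overnight at 37 degrees C, treated with compound in DMSO, then infected with recombinant ZIKV-RLuc (Cambodian) at MOI 1-2 for 48-72 hrs. Live-cell Renilla luciferase substrate added; luminescence read after 1-1.5 hrs.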
smiles,measurement,setting,value
O=C(O)C(O)Cc1ccc(O)c(O)c1 (configuration not stated),outcome,[1],inactive
same,outcome,[2],inactive
same,outcome,[3],inactive
same,outcome,[4],inactive
same,outcome,[5],inactive
same,outcome,[6],inactive
same,outcome,[7],inactive
CC1(C)CCC(CN2CCN(c3ccc(C(=O)NS(=O)(=O)c4ccc(NCC5CCOCC5)c([N+](=O)[O-])c4)c(Oc4cnc5[nH]ccc5c4)c3)CC2)=C(c2ccc(Cl)cc2)C1,outcome,[8],inactive
same,Potency,[9],5.72 µM (active)
NC(=O)c1cccc2[nH]c(-c3ccc([C@H]4CCCN4)cc3F)nc12,outcome,[8],inactive
same,Potency,[9],inactive
Cc1ccn(-c2ccc(-c3ncco3)cc2)c(=O)c1-c1ccc2nc(N)ncc2c1,outcome,[8],inactive
